The campaign covered roughly 310,000 compounds. About 14,000 (4.5%) showed an effect of 50% or more. The effect is printed as a negative number. Only a selection was taken, and strong results are over-represented in it overall.
target: human ether-à-go-go-related gene (hERG) potassium channel (human, UniProt Q12809); test: primary screen, population patch clamp on CHO cells stably expressing hERG; higher = less effect of the substance
Experimental: Briefly, Chinese hamster ovary (CHO) cells stably expressing the hERG channel were dislodged from tissue culture flasks and dispensed into PPC plates. […] During the recording, background leak currents were estimated by a 100 ms step to -80 mV from an initial holding potential of -70 mV and subtracted from the subsequent current measurement. The campaign was conducted in two phases using slight differences in recording protocol. In the first phase, the initial voltage pulse used a 100 ms step to -30 mV from a holding potential of -70 mV, a 2 s conditioning step to +25 mV, and a 2 s test step to -30 mV. During the second phase of the screen, the potential during the conditioning step was raised to +45 mV. In both phases of the campaign, a secondary voltage pulse was applied using the same parameters as the second phase initial pulse. The initial and secondary pulses were applied in the absence of compound, and upon application of 1 μM and 10 μM test concentrations. […]
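Further: peak tail current of the secondary pulse compared with the same well before compound.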

Chain of human ether-à-go-go-related gene (hERG) potassium channel (Q12809 whole entry, looked up): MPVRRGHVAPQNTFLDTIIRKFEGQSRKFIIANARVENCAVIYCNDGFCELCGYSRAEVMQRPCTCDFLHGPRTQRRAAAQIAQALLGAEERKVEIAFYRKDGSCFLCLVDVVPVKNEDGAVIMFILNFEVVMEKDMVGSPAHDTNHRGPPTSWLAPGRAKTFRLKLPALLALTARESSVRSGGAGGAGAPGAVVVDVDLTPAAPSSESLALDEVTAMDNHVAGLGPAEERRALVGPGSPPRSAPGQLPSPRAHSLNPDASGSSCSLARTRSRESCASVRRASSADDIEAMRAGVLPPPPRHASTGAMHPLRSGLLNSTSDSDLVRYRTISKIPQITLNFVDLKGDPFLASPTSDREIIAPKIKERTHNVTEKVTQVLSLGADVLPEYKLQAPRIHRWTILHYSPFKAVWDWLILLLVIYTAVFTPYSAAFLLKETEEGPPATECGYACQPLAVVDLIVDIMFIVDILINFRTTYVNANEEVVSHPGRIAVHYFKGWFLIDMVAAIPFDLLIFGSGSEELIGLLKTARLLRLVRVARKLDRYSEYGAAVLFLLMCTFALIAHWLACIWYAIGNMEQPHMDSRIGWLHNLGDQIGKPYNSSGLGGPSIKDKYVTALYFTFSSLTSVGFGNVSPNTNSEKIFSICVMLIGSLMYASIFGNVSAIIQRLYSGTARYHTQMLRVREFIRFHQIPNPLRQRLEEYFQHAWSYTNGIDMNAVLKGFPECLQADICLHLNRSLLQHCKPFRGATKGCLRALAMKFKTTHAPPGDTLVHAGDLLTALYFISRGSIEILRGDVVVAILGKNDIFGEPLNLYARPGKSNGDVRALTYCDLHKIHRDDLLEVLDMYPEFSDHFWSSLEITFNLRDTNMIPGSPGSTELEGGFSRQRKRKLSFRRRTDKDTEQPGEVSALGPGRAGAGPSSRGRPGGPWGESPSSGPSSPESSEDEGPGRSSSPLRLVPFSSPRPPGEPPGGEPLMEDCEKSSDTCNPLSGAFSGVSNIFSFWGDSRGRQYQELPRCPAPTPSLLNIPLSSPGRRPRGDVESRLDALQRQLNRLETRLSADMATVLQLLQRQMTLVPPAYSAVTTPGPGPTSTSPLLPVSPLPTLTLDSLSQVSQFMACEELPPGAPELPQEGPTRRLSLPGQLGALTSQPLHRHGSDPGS

| SMILES | hERG current change (%, negative = inhibition) at 10uM [%] |
| --- | --- |
| O=C(Nc1ccc(Cl)cn1)c1ccccc1F | -1.25 |
| c1csc(Cn2nnnc2CN2CCN(c3nc4ccccc4s3)CC2)c1 | -46 |
| CCC(=O)N1N=C(c2ccc(NS(C)(=O)=O)cc2)CC1c1ccc(C)cc1 (stereo not drawn) | -44.7 |
| Cc1ccc(C(=O)N2CCN(C(=O)c3ccco3)CC2)cc1NC(=O)c1ccco1 | -44.1 |
| Nc1nc(COC(=O)CCC(=O)c2ccc(Cl)cc2)nc(Nc2ccccc2)n1 | 6.39 |
| Cc1ccc(OCCCC(=O)NCc2ccco2)c(C)c1 | 0.0372 |
| CCCCC(=O)OCC(=O)Nc1ccc(OC(F)F)cc1 | -21.2 |
| O=C(CSc1ncccn1)NNC(=O)c1ccccc1 | -4.48 |
| Cc1cccc(C)c1OCc1cc(C(=O)N2CCC(c3ccncc3)CC2)no1 | -55.8 |
| CCc1ccc(CNc2ccc3c(c2)ncn3CC)cc1 | -19.7 |
| COc1cccc(N2C(=O)C3CCCN3C2c2ccc(Cl)cc2)c1 (stereo not drawn) | -1.05 |
| CN(CCCN1CCOCC1)C(=O)c1cc(COc2cccc(C(F)(F)F)c2)on1 | -40.5 |
| CCOC(=O)c1c(N)n(Cc2ccco2)c2nc3ccccc3nc12 | -61.9 |
| CCn1c(SCC(=O)c2ccc(Cl)s2)nnc1-c1cccs1 | -35.5 |
| CC(C)(C)c1ccc(C(=O)Nc2cccnc2)cc1 | -18.7 |
| COC(=O)c1cccnc1SCc1ccccc1 | -14.9 |
| CSCCCNC(=O)c1ccc(OC2CCN(CCc3ccccc3)CC2)cc1 | -75.2 |
| CC1CCN(S(=O)(=O)c2ccc3[nH]c(=O)ccc3c2)CC1 | -5.5 |
| Cc1ccc(OCCOCCNC(C)C)c(Br)c1.O=C(O)C(=O)O | -18.3 |
| O=c1ccc2cc(S(=O)(=O)Nc3ccc(Br)cc3)ccc2o1 | 5.32 |
| COc1ccc(S(=O)(=O)N2CCN(C(=O)c3ccc([N+](=O)[O-])o3)CC2)cc1 | -51.3 |
| Cc1ccc(OCCOCCN2CCCC2)c(Br)c1.O=C(O)C(=O)O | -24.7 |
| O=C(O)c1ccc2c(c1Sc1ccccc1)C(=O)c1ccccc1C2=O | -4.82 |
| O=[N+]([O-])c1ccc(Sc2ccccc2)nc1 | 8.82 |
| Cc1cc(N2CCN(c3cccc(C(F)(F)F)c3)CC2)n2ncnc2n1 | -37 |
| CN1CCN(c2nc(-c3ccncc3)nc3ccccc23)CC1 | -67.4 |
| O=C(CCN1C(=O)/C(=C/c2cccs2)SC1=S)Nc1ccccc1O | 13.7 |

| SMILES | hERG current change (%, negative = inhibition) at 10uM [%] |
| --- | --- |
| O=C(CN(C(=O)Cn1nnc(-c2cccs2)n1)c1ccc2c(c1)OCCO2)NC1CCCCC1 | -13.2 |
| Cc1ccc(OCC(=O)N2N=C(c3ccc(Cl)cc3)CC2c2ccco2)c([N+](=O)[O-])n1 (stereo not drawn) | -63.3 |
| O=C(CSc1nc2c(c(C(F)(F)F)n1)CCc1ccccc1-2)NCc1ccco1 | 2.99 |
| CCCCN(CC)S(=O)(=O)c1ccc(C(=O)N(CCCN(C)C)c2nc3cc(C)cc(C)c3s2)cc1.Cl | -73 |
| COC(=O)CNC(=O)c1c(-c2ccccc2Cl)noc1C | -5.68 |
| COc1cccc(CNC(=O)COC(=O)c2cc(Br)c(Br)s2)c1 | 14.8 |
| Nc1ccccc1SC1CC(=O)N(c2ccc3c(c2)OCO3)C1=O (stereo not drawn) | 14.7 |
| O=C(CN1CCN(C(=O)c2cccs2)CC1)Nc1ccc(Br)cc1 | -71.8 |
| CCN(CC(=O)NCc1cccs1)C(=O)c1ccc(S(=O)(=O)N(C)C)cc1 | 48.6 |
| O=C(NCc1ccccc1Cl)c1ccc(CS(=O)Cc2ccc(Cl)cc2)o1 (stereo not drawn) | -46.9 |
| CC(C)(C)NC(=O)CSC(=Nc1cccc(F)c1)NC#N | 8.94 |
| COc1cc(/C=C/C(=O)O)cc(S(=O)(=O)Nc2ccccc2Cl)c1OC | 18.8 |
| CC(C)Oc1ccc(S(=O)(=O)N2CCCCC2)cc1NC(=O)CN1C(=O)NC2(CCCC2)C1=O | -2.87 |
| COc1ccc([N+](=O)[O-])c(OC)c1C(=O)NC(=O)Nc1nc(C)cc(C)n1 | 18 |
| COc1cc(C(=O)N2CCN(C/C=C/c3ccccc3)CC2)cc(OC)c1OC | -35 |
| CC(C)(C)NC(=O)COc1coc(CN2CCN(Cc3ccccc3)CC2)cc1=O | -1.29 |
| CCN(c1ccc(OC)cc1)S(=O)(=O)N1CCCC(C(=O)NCc2cccc(C)c2)C1 (stereo not drawn) | -26.5 |
| COc1ccc(CN2CCCC(C(=O)c3ccc(Cl)cc3)C2)c(O)c1 (stereo not drawn) | -67.7 |
| CCC1(c2ccccc2)NC(=O)N(CC(=O)Nc2ccccc2N2CCCC2)C1=O (stereo not drawn) | 1.38 |
| O=C(Nc1cccc(Cl)c1)NC1CC2CCC1C2 (stereo not drawn) | 9.69 |
| Cc1noc(C)c1COC(=O)/C=C/c1ccc(Cl)cc1 | 0.131 |
| O=C(Nc1ccccc1Cl)C1CCCN(c2ncnc3c2nc2n3CCCCC2)C1 (stereo not drawn) | -59.4 |
| NC(=O)CN1CCN(CCN2C(=O)c3cccc4cccc(c34)C2=O)CC1 | -5.61 |
| COc1ccccc1NC(=O)COC(=O)[C@@H]1CCCN1C(=O)c1cccs1 | -40.6 |
| Cc1ccc(-c2csc(NC(=O)c3ccco3)n2)cc1C | -15.6 |
| CCOC(=O)C1=C(C)Nc2nc(SCC)[nH]c(=O)c2C1c1ccncc1 (stereo not drawn) | -7.65 |
| CC(C)Oc1cccc(C(=O)C2CCCN(S(=O)(=O)C(C)C)C2)c1 (stereo not drawn) | -21.7 |
